Assay outcomes (PubChem BioAssay)
ELG1 repair inh = ELG1-dependent DNA repair inhibition | HEK293T ELG1-luciferase reporter, luminescence, 16 h; DNA damage induced by 5-fluorouridine | Potency, µM (highest dose often 46.1 µM), usual class: inhibitors | hit rate 2.3% among 330,000; also: nearly all actives have a fitted effect of over 55% in size
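In this reporter screen, reduction of luminescence relative to DMSO vehicle indicated activity. Compounds and 5-fluorouridine were added together to 2,000 cells per well, incubated for 16 hr at 37 °C, then developed with ONE-Glo.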
RORgamma inh = inhibitors of mouse ROR gamma transcriptional activity; P51450; hit rate 5.4% among 310,000; Drosophila S2 Gal4-RORgamma UAS-luciferase reporter, 20 h; Potency, µM (top dose mostly 53.6 µM), most hits filed as inhibitors; AID 2551; also: nearly all actives have a fitted effect of over 60% in size
Target sequence (P51450 whole entry, looked up, the tested form may be a part): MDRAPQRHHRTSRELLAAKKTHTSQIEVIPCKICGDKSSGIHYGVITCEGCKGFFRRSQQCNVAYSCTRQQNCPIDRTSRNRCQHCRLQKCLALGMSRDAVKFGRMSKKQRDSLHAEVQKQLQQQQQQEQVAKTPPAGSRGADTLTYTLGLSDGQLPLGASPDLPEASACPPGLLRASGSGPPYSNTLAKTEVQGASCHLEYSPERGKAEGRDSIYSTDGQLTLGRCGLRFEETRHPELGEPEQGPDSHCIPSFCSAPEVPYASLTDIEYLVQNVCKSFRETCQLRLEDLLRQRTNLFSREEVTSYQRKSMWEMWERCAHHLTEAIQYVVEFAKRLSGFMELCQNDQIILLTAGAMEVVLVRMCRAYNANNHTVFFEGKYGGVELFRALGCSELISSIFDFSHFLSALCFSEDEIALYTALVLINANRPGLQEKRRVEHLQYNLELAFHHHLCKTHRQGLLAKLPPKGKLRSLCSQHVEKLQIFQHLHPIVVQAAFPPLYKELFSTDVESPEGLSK
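Using a luciferase readout, inhibitors were identified by reduced reporter activity in Drosophila cells coexpressing a copper-inducible Gal4–ROR gamma fusion and UAS-driven Photinus luciferase, incubated 20 hr after 700 uM copper sulfate.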
IL1B secr inh = blocks inflammasome-driven IL-1 beta release; activity change, % at 57.5 µM; THP-1 LPS/ATP IL-1B secretion, AlphaLISA, 16 h; active compounds read low; hit rate 4.7% among 360,000; in the data active = activity change below about -50%; inconclusive = mostly about -30% to -49%
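THP-1 cells pretreated 1 hr with compounds (up to 57.5 uM final), then stimulated with LPS (250 ng/mL final) plus ATP (1.25 mM final); secreted IL-1B measured by AlphaLISA after 16 hr, decreased signal indicating inhibition.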
DT40 TDP1 no CPT = qHTS for Inhibitors of human tyrosyl-DNA phosphodiesterase 1 (TDP1): qHTS in cells in absence of CPT; Potency, µM (doses to about 46.2 µM), actives largely listed as inhibitors; DT40 Tdp1-/- hTDP1 cells, no CPT, ATP luminescence, 48 h; hit rate 15% among 420,000; also: nearly all actives have a fitted effect of over 55% in size
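Stably hTDP1-transfected Tdp1-null chicken DT40 cells were treated with library compounds minus camptothecin and grown for at least 48 hr at 37 °C, after which cellular ATP was quantified by luminescence.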
VP16 counter = Gal4-VP16 reporter inhibition counter-screen; AID 2546; Drosophila S2 Gal4-VP16 UAS-luciferase, luminescence, 20 h; Potency, µM (titrated, usually from 53.6 µM), most hits filed as inhibitors; hit rate 3.5% among 310,000;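 also: Gal4-VP16 expression switched on by copper sulfate through the metallothionein promoter; nearly all actives have a fitted effect of over 50% in size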
DT40 TDP1 CPT = growth inhibition of DT40 Tdp1-/-;hTDP1 cells with camptothecin (screen for TDP1 inhibitors); hit rate 12% among 420,000; chicken DT40 Tdp1-/-;hTDP1 cells + 20 nM CPT, ATP luminescence, 48 h; Potency, µM (doses to about 46.2 µM), most hits filed as inhibitors; also: nearly all actives have a fitted effect of over 55% in size
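Cell growth measured by CellTiter-Glo luminescence after a minimum 48 h, 37 C compound exposure with 20 nM CPT in Tdp1-knockout DT40 cells stably expressing hTDP1, seeded 400/well; qHTS titration format.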
A number is an active result; – = inactive; ? = inconclusive; · = no result shown; [ ] = remark or other dose. Sampled rows, rich in hits. Any-hit rate of the full collection: about 21%. Unless noted, calls follow the shape of the dose curve; as a rule, active = well fitted curve in the direction sought with a large enough effect; inconclusive = small, poorly fitted or top-dose-only effect, or another doubt; inactive = no such curve, though single readings can be large; an effect the other way counts as inactive or inconclusive.

SMILES	ELG1 repair inh	RORgamma inh	IL1B secr inh	DT40 TDP1 no CPT	VP16 counter	DT40 TDP1 CPT
OC(CN1CCN(c2ccccc2)CC1)Cn1c2ccccc2c2ccccc21 (stereo unspecified)	?	–	–	13µM	–	18µM
C=CCNC(=O)CSc1nc2ccccc2c(=O)n1CCc1ccc(OC)c(OC)c1	?	–	–	?	–	?
Cc1cc2nnc(SCC(=O)Nc3cc(S(=O)(=O)N4CCOCC4)ccc3Cl)n2c2ccccc12	18.4µM	–	?	16.4µM	–	?
CCOc1ncnc2c1sc1nc(C)cc(C)c12	?	–	–	–	–	–
CC[C@H](C)[C@H](NC(=O)c1ccc(Cl)cc1)C(=O)OCC(=O)c1ccc2c(c1)NC(=O)CO2	?	–	–	?	?	?
Cc1noc(/C=C/c2cccs2)c1S(=O)(=O)N1CCC(C(=O)NCc2ccccc2Cl)CC1	·	·	·	–	·	–
O=C(Nc1nc2c(F)cc(F)cc2s1)c1ccc([N+](=O)[O-])o1	?	–	–	10µM	?	15µM
COc1cc2c(cc1OC)C(C(=O)NC(C)c1ccccc1)CC(=O)N2 (stereo unspecified)	–	–	–	–	–	–
CCOc1ccc(N(CC(=O)NCCc2ccc(Cl)cc2)S(=O)(=O)c2c(C)[nH]c(=O)[nH]c2=O)cc1	–	–	–	–	–	–
Cc1ccccc1C(=O)Nc1nnc(-c2cccnc2)o1	–	3.2µM	–	–	5µM	–
CCC(Cc1ccccc1)NC(=O)c1csc2c1CCCCC2 (stereo unspecified)	·	·	·	?	·	13µM
COC(=O)[C@]1(Cc2ccccc2)N[C@H](CN(C)C(=O)c2ccc(C(C)(C)C)cc2)[C@@H]2C(=O)N(Cc3ccccc3)C(=O)[C@@H]21	–	·	–	21µM	·	15µM
CCCCN1CNC(=S)N(CCc2ccc(OCC)c(OCC)c2)C1	–	3.2µM	–	?	14µM	?
CN1CCc2c(sc(N)c2C(=O)c2ccc(Cl)cc2)C1	–	–	–	?	?	?
Cc1c(C(=O)OC(C)C)sc(N)c1C(=O)OC(C)C	?	–	-61	?	?	–
O=C1OCCC1=COCCCCCOC=C1CCOC1=O	·	·	–	–	·	–
CCSc1nc(-c2cccc(Cl)c2)nc2c1Cc1c(CO)cnc(C)c1O2	·	·	·	–	·	–
CCOCCCNC(=O)CCC(=O)NNc1nc2ccccc2c2nc(-c3ccccc3)nn12	?	–	–	11.6µM	–	?
NC(=O)CC(NC(=O)c1ccc(Br)cc1)c1ccc(NC2CCCCCC2)c([N+](=O)[O-])c1 (stereo unspecified)	–	–	–	16.4µM	?	16.4µM
Cc1ccc(CNC(=O)c2cnc(N3CCCCC3)c3ccccc23)cc1	·	·	·	16.4µM	·	?
CCOc1ccccc1NC(=O)C(CC)Sc1nc2ccncc2[nH]1 (stereo unspecified)	–	–	–	16µM	–	?
CCn1c(=NC(=O)CS(=O)(=O)c2ccc(F)cc2)sc2cccc(OC)c21	–	·	–	18µM	·	15µM
CCOC(=O)[C@H]1[C@H]2COc3cc(OC)ccc3[C@@H]2N2C(=O)N(c3cccc(Cl)c3)C(=O)[C@@]12C	–	–	–	29.1µM	–	?
COc1cc(OC)c([C@@H]2O[C@H](CO)[C@@H](O)[C@H](O)[C@H]2O)c(OC)c1	·	–	·	·	–	·
CCOC(=O)c1scc(-c2ccc(C)cc2)c1S(=O)(=O)Nc1ccc(F)c(F)c1	·	·	·	?	·	–
SMILES	ELG1 repair inh	RORgamma inh	IL1B secr inh	DT40 TDP1 no CPT	VP16 counter	DT40 TDP1 CPT
CCN(CC)c1ccc(C(=C2C=CC(=[N+](CC)CC)C=C2)c2ccc(N(CC)CC)cc2)cc1	·	·	?	0.73µM	·	0.92µM
COc1cc(NCc2ccccc2)c2ncn(C(C)C)c2c1	–	·	–	–	·	?
Cc1ccccc1-c1nc(CN2CCC(C(=O)NCc3ccc(F)cc3)CC2)c(C)o1	·	·	·	20.6µM	·	16.4µM
COc1cc2c(c(OC)c1)C(c1cccc(F)c1F)CC(=O)N2 (stereo unspecified)	·	·	·	–	·	–
CCn1c(NC(=S)Nc2ccccc2)nc2ccccc21	?	4.47µM	–	4.61µM	2.82µM	5.17µM
O=C1c2ccccc2/C(=C\C#Cc2ccccn2)N1c1ccccc1	?	·	-100.0	?	·	?
